Laboratory results taken from PubChem BioAssay AID743088 (The Scripps Research Institute Molecular Screening Center, 2013).
Values without a mark were called inactive.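 The calls were made as follows: active = binding inhibited by at least 50%, or stimulated by at least 50%, shown as inhibition of -50% or lower; inactive = the rest.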

Tested on: Phorbol Ester
Assay: off-target binding across receptor panel, profiling panel, selectivity assay for AVPR1a antagonist project, biochemical, Panlabs HitProfilingScreen (AID 743088)
Details: Panlabs radioligand binding panel, 30 targets, at 10 µM, active compounds read high

## O=C(C1CCN(c2ccc(Cl)cn2)CC1)N(CC1CC1)c1ccc(Cl)cc1
  inhibition of binding: -13%
